Source: the supplement of paper PMC10338343
± gives the standard deviation.

System: MILI (PIWIL2) piRISC loaded with piRNA #1 (26 nt)
Assay: pre-steady-state target cleavage rate (min^-1); guide: piRNA #1 5'p-UGAGGUAGUAGGUUGUAUAGUAUCCA; MIWI and MILI are mouse PIWI proteins and EfPiwi is from a freshwater sponge; tags in brackets are library labels; higher = faster piRNA-guided slicing of the target
Conditions: auxiliary factor: 500 nM mouse GTSF1
Procedure: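 Cleave-'n-Seq: a library of target RNAs (target site embedded in constant flanks, ACAGCATTCCGCGTTAGTGATATCCG... 5' flank; DNA-blocked outside the site) at 0.1 nM was incubated with 1 nM active mouse MILI or MIWI piRISC (synthetic 5'-monophosphorylated piRNA guide) with or without 500 nM mouse GTSF1 at 33 °C for 1 min to 16 h. Uncleaved targets were sequenced and normalised to non-target controls, and the pooled three trials were fitted to a burst-and-steady-state model to give the pre-steady-state cleavage rate (min^-1; k3 is constrained to at most 1e-4). Sequence is the target site only; target names encode pairing extent (gX:gY) and contiguous / 1-mismatch / 2-mismatch / bulge geometry. Fits with R² ≤ 0 are excluded.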

Sequence	pre-steady-state target cleavage rate
GGAGACCUAUCUAUACAACCUACUACCCA	0.098 ± 0.019
GGAGACCUAUGUAUACAAGCUACUACCUGA	0.0868 ± 0.015
GGAGUGGAUAAUAUACAACCUACUACCUCA	0.168 ± 0.011
GGAGUGGAUACUAUACAACCUACUACCCCA	0.0956 ± 0.016
GGAGUUGAUACUAUACAACCUACUACCUCA	0.204 ± 0.012
GGAGACCUUACUAUACAAGGUACUACCUCA	0.0785 ± 0.0094
GGAGACCUAUGAUUACAACCUACUACGCUCA	0.0104 ± 0.0039
GGAGACGAAACUAUACAAGCUACUACCUCA	0.242 ± 0.02
GGAGACCAUACUAUACAACCUACUACCAUCA	0.168 ± 0.027
GGAGACGAUACUAUACUUGCUACUACCUCA	0.0658 ± 0.0062
GGAGACGAUACUAUACAACCUACUGCCUCA	0.11 ± 0.015
GGAGACCUAUGAAUACAUCCUACUUCCUCA	0.00892 ± 0.0025
GGAGACCUUACUCAUACAACCUACUACCUCA	0.122 ± 0.016
GGAGACCUAUGAUAUCAACCUACUUACCUCA	0.00342 ± 0.0024
GGAGACCAUACUAUACAACGUAGUACCUCA	0.0119 ± 0.0033
GGAGUCGAUACUAUACAACCUACUACCUCA	0.18 ± 0.013
GGAGUGGAUACUAACAACCUACUACCUCA	0.183 ± 0.011
GGAGACCUAUGAUAUGUUCCUACUUCCUCA	< 0.0001
GGAGUGGAUAGUAUACAAGCUACUACCUCA	0.0697 ± 0.01
GGAGACCUAACUAUACAACCUACUUCGUCA	0.0423 ± 0.017

Sequence	pre-steady-state target cleavage rate
GGAGACCUAACUAUACAACCUACUACCUAA	0.0853 ± 0.015
GGAGACGUUACAAUACAACCUACUACCUCA	0.163 ± 0.015
GGAGACCAUACAAUACAACCUACAACCUCA	0.136 ± 0.014
GGAGACCUAUCUAUACAACGUUCUACCUCA	0.00394 ± 0.0033
GGAGACGAUACUAUACAACCUACUACGCUCA	0.19 ± 0.02
GGAGAGGAUACUAUACAACCAACUACCUCA	0.00747 ± 0.0023
GGAGACGAUACUUAACAACCUACUACCUCA	0.134 ± 0.013
GGAGUGGAUACUUUACAACCUACUAGCUCA	0.0406 ± 0.0075
GGAGACCUUACUAUAGAACCUACUACCACA	0.0558 ± 0.012
GGAGACCUUACUAUUCAACCUAGUACCUCA	0.0486 ± 0.011
GGAGACGAUACAAUACAUCCUACUACCUCA	0.312 ± 0.016
GGAGACGAUACUAUAGAACCUACAACCUCA	0.0115 ± 0.0039
GGAGUGGAUACUAUAGAACGUACUACCUCA	0.0156 ± 0.0021
GGAGUGGAUUCUAUUCAACCUACUACCUCA	0.165 ± 0.008
GGAGACGAUACUAUAGAACCUACUACCACA	0.0976 ± 0.015
GGAGAGCAUACUAUACAACGUACUACCUCA	0.0213 ± 0.003
GGAGAGGAUACUAAACAACCAACUACCUCA	0.00772 ± 0.0023
GGAGACCUAUGUAUACAACCUACUACCAGA	0.055 ± 0.009
GGAGACCUAUCUAUCCAACCUACUACCUCA	0.0742 ± 0.0096
GGAGACCUAACUAUAACAACCUACUACCUCA	0.0743 ± 0.018
